The text below walks through data of PubChem BioAssay (EPA / NIEHS).

Several values for one entry are separate records, joined by “and”; a condition that tells them apart may be missing. Equal entries are not always repeated. Records with an inconclusive call do not appear. More than one record can exist for a structure, and the calls need not agree. Activity calls are given as the source filed them. The calls were made as follows: active = hit-call score of the fitted dose curve at least 0.9, where 1 is the maximum; inconclusive = response in the unintended direction; inactive = score below 0.9.

The assay can be described thus: TOX21_p53_BLA_p3_viability: Viability Assessment in the Tox21 HCT-116 p53 Agonism Beta-lactamase Assay, Phase 3 (AID 2283593).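 Also: cells exposed to compound for 16 h before reading.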 The text has this: TOX21_p53_BLA_p3 is a cell-based, single-readout assay that uses HCT116, a human intestinal cell line, […] in a 1536-well plate.TOX21_p53_BLA_p3_viability is an assay readout measuring cellular ATP content and detected with CellTiter-Glo Luciferase-coupled ATP quantitation.TOX21_p53_BLA_p3_viability used a type of viability reporter where loss-of-signal activity can be used to understand changes in the cell viability. Furthermore, this assay endpoint can be referred to as a secondary readout, because this assay has produced multiple assay endpoints where this one serves a viability function. To generalize the intended target to other relatable targets, this assay endpoint is annotated to the cell cycle intended target family, where the subfamily is cytotoxicity.
Thawing Method: Place 14 mL of pre-warmed thaw medium into a 15 mL of conical tub. Remove the vial of cells to be thawed from liquid nitrogen and thaw rapidly by placing at 37C in a water bath with gentle agitation for 1-2 minutes. Decontaminate the vial by wiping with 70% ethanol before opening in a biological safety cabinet. Transfer the vial contents drop-wise into 14 mL of thaw medium in a sterile 15-mL conical tub. Centrifuge cells at 900 rpm for 4 minutes and resuspend in thaw medium. Transfer contents to the T75 tissue culture flask containing Thaw Medium and place flask in a humidified 37C/5% CO2 incubator. Switch to growth medium at first passage.Propagation Method: Aspirate medium, rinse once in DPBS, add 0.25% Trypsin/EDTA and swirl to coat the cell evenly. Add an equal volume of Growth Medium to inactivate Trypsin after 2-3 minutes incubation at 37C. Centrifuge cells at 900 rpm for 4 minutes and resuspend in growth medium. Cell should be passage or fed at least twice a week.Assay Protocol: Harvest cells from culture in growth medium and resuspend in assay medium. 2.2 Dispense 4000 cells/5 uL/well into 1536-well black/clear bottom plates using a Multidrop dispenser. After the cells were incubated at 37C for 5 hours, 23 nL of compounds dissolved in DMSO were transferred to the assay plate by a PinTool resulting in a 217-fold dilution. Incubate the plates for 16 hours at 37C, 5% CO2. Add 1 uL of 6X LiveBLAzer FRET B/G (CCF4-AM) Substrate Mixture to each well using a BioRAPTR dispenser and incubate the plates at room temperature for 2 hours. Measure fluorescence intensity at 460 and 530 nm emission and 405 nm excitation by an Envision detector. Data is expressed as the ratio of 460nm/530nm emissions. Add 4 uL of Cell-titer Glo to each well using BioRAPTR and incubate the plates at room temperature for […]. For cell viability readout that measures cytotoxicity, 4 ul/well of CellTiter-Glo reagent was added into the assay plates using a Flying Reagent Dispenser. After 30 min incubation at room temperature, the luminescence intensity in the plates was measured using a ViewLux plate reader.
For the compound `CC(C)CCOC(=O)c1ccccc1`, the outcome was inactive.
On the same count and under the same terms, with `C1=CC2C3C=CC(C3)C2C1` (stereo not given) the entry was “inactive”; with `CCCSc1ccc2nc(NC(=O)OC)[nH]c2c1`, “inactive”; with `O=C(Nc1ccc2c(c1)Cc1ccccc1-2)C(F)(F)F`, “inactive”.
For `Cc1ccc(C)o1`, the compound was classed as inactive.
Take `c1ccc(Oc2ccccc2)cc1`: the compound was called inactive.
For the compound `IC(I)I`, the call was inactive.
The same measure, in the same setting: next, `COc1ccccc1N=Nc1c(S(=O)(=O)O)cc2cc(S(=O)(=O)O)cc(NC(C)=O)c2c1O`: “inactive”.
As for `COc1cc([C@@H]2c3cc4c(cc3[C@@H](O[C@@H]3O[C@@H]5CO[C@@H](C)O[C@H]5[C@H](O)[C@H]3O)[C@H]3COC(=O)[C@H]23)OCO4)cc(OC)c1O`, the call was inactive.
On to `C1CCOC1`, for which the result was inactive.
On the same count and under the same terms, with `CCOC(=O)C(C#N)=C(c1ccccc1)c1ccccc1` the entry was “inactive”.
Turning to `CN(C)CCOc1ccc(/C(=C(/CCCl)c2ccccc2)c2ccccc2)cc1`, the AC50 was 66.3 µM (active) and the result was inactive.
For `Nc1ccc(N)c2c1C(=O)c1ccccc1C2=O`, the call was inactive.
Regarding `C=CC(=O)OCCC#N`, the compound was classed as inactive.
Consider `Cc1cc(=O)oc2cc(N(C)C)ccc12`, for which the compound was called inactive.
On the same count and under the same terms, with `O=C(O)CCCCCCCCCCCC(=O)O` the entry was “inactive”; with `O=C1c2ccccc2C(=O)c2c(O)ccc(O)c21`, “inactive”.
Consider `CC(C)(C)CC(C)(C)c1ccc(OCCOCC[N+](C)(C)Cc2ccccc2)cc1`, for which the AC50 was 60.7 µM (active) and 23 µM (active).
Consider `CCOc1ccc(N=Nc2ccc(C=Cc3ccc(N=Nc4ccc(OCC)cc4)cc3S(=O)(=O)O)c(S(=O)(=O)O)c2)cc1`, for which the call was inactive.
Take `CC1(C)O[C@@H]2[C@@H](CO[C@@]3(COS(N)(=O)=O)OC(C)(C)O[C@@H]23)O1`: the outcome was inactive.
On to `CCCCCCCCCCCCCCN(CCO)CCO`, for which the call was inactive.
Turning to `COC(C)(C)CC(C)=O`, the result was inactive.
For the compound `Cc1cc(C)nc(NS(=O)(=O)c2ccc(N)cc2)n1`, the call was inactive.
In the case of `NC(=S)NNC(N)=S`, the compound was classed as inactive.
For `CCCCC(CC)COC(=O)c1ccc(O)cc1` (stereo not given), the AC50 was 84.1 µM (active) and the outcome was inactive.
With `CC(=O)C(C)O` (stereo not given), the compound was called inactive.
The same measure, in the same setting: with `Cc1ncc([N+](=O)[O-])n1CCO` the entry was “inactive”.
For `O=[N+]([O-])c1ccc(O)cc1C(F)(F)F`, the outcome was inactive.
In the case of `CN(C)C(=S)SC(=S)N(C)C`, the compound was called inactive.
As for `CCC(C)S` (stereo not given), the compound was classed as inactive.
Same read-out and setting: next, `CCOCCOCCOCC`: “inactive”; `CC(=O)C1(C)CC2=C(CCCC2(C)C)CC1C` (stereo not given): “inactive”; `O=C(O)c1ccc(O)cc1`: “inactive”.
As for `COc1ccc(N=Nc2cc(C)c(N=Nc3ccc(S(=O)(=O)O)cc3)cc2OC)cc1`, the call was inactive.
As to `CCc1ccc(O)c(OC)c1`, the call was inactive.
With `CCN(CC)C(=O)N(CC)CC`, the result was inactive.
As for `CCCC(C)=O`, the compound was classed as inactive.
Regarding `COc1ccc(CCC(C)=O)cc1`, the outcome was inactive.
